Sampled rows, rich in hits. Any-hit rate of the full collection: about 2.1%.
Abeta rescue = restores growth of yeast expressing A-beta42 peptide. Potency, µM (top dose mostly 46.1 µM), hits mostly activators. 410,000 tested, 0.063% active. AID 1347071. yeast expressing A-beta42, growth rescue, OD600, 48 h; response scale: 0% DMSO, 100% iron-clioquinol control; also: nearly all actives have a fitted effect of over 55% in size
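Yeast growth medium received pinned compounds, then yeast cells expressing toxic A-beta were added; plates incubated at 30 C for 48 hr. Growth read as absorbance at 600 nm, normalized to DMSO and equimolar FeCl3 plus clioquinol controls.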
aSyn yeast inh = rescues yeast growth from alpha-synuclein toxicity. Yeast expressing alpha-synuclein, growth rescue, BacTiter-Glo, 24 h. Potency, µM (doses to about 46.1 µM), without a hit: top-dose growth rescue (activation), most hits filed as activators. 370,000 tested, 0.14% active; also: % of control where 0% means no effect; nearly all actives have a fitted effect of over 65% in size
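Rescue of yeast growth: cells expressing toxic alpha-synuclein, induced in galactose at OD600 0.02, incubated with compound 24 h at 30 C. ATP luminescence quantified growth; inhibitors of toxicity appear as activators.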
TDP-43 yeast inh = rescues yeast growth from TDP-43 toxicity | TDP-43 expressing yeast growth rescue, BacTiter-Glo, 24 h | Potency, µM (titrated, usually from 46.1 µM), without a hit: at the highest dose growth rescue (activation), most hits filed as activators | 410,000 tested, 1.8% active | AID 652104; also: % of control where 0% means no effect; nearly all actives have a fitted effect of over 50% in size
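Yeast expressing TDP-43 (pregrown in raffinose, seeded at OD600=0.02 in galactose medium) exposed to compounds 24 hr at 30 deg C. Growth read by BacTiter-Glo luminescence; rescue of toxicity appears as increased signal.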
FUS suppressor = suppressors of FUS proteinopathy in yeast. S. cerevisiae FUS-expressing, growth rescue, OD600, 24 h. Potency, µM (doses to about 76.6 µM), most hits filed as activators. 390,000 tested, 0.24% active;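 also: plate controls were DMSO vehicle for no effect and reference control for full effect; nearly all actives have a fitted effect of over 55% in size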
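Toxicity suppression screen in FUS-yeast. Cells induced with 2% galactose, starting OD 0.005, treated 24hr at 30C with compounds at multiple final concentrations; growth by OD600.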
Numbers without * were called inactive; i = inactive; ? = inconclusive; . = no result shown; ! = not confirmed by another sample; [ ] = dose if it differs, or a comment. Calls follow the shape of the dose curve; as a rule, active = well fitted curve in the direction sought with a large enough effect; inconclusive = small, poorly fitted or top-dose-only effect, or another doubt; inactive = no such curve, though single readings can be large; an effect the other way counts as inactive or inconclusive. Potency is read from the fitted curve at half-maximal effect.

SMILES	Abeta rescue	aSyn yeast inh	TDP-43 yeast inh	FUS suppressor
Cc1ccccc1CN1CCC(CNc2ncnc3onc(-c4ccc(Cl)cc4)c23)CC1	i	-7%	0%	i
COc1ccc(-c2c(C)nn3c(C)cc(C)nc23)cc1	i	-6%	14µM*	i
O=C(c1ccccc1F)N1CCN(c2cnn(-c3cccc(Cl)c3)c(=O)c2Cl)CC1	i	-3%	20µM*	i
COc1ccc(C(=O)O)cc1NCc1ccc(C)s1	i	14%	3.2µM*	i
CCOc1cc(/C=C2\CCn3c2nc2cc(Cl)ccc2c3=O)ccc1O	i	-10%	8%	i
CC(C)[C@H](NC(=O)c1ccccc1)C(=O)OCC(=O)Nc1sccc1C(N)=O	i	-1%	-13%	i
CCc1ccc(C(=O)c2cn(CC(=O)Nc3cc(OC)ccc3OC)c3nc(C)ccc3c2=O)cc1	i	.	-26%	35µM*
COc1ccc(NC(=O)C2CC(c3c(F)cccc3Cl)=NO2)cc1 (stereo not drawn)	i	-2%	13µM*	i
CCC(C)NC(=O)c1ccc(COc2ccccc2Cl)cc1 (stereo not drawn)	i	3%	?	i
CCCCN(CCCC)S(=O)(=O)c1ccc(C(=O)Nc2nnc(CSC)o2)cc1	i	?	21%	i
O=C1CC(c2ccco2)c2ccc3ccccc3c2N1 (stereo not drawn)	i	5%	13µM*	i
COc1cc(/C=C2\C(=O)ON=C2c2ccc(Cl)cc2)ccc1O	i	4%	?	?
Cc1snc(SCC(=O)c2ccc(F)cc2)c1C#N	i	22%	?	i
Cc1ccc(CNc2ncnc3c2c(-c2ccccc2)cn3-c2cccc(Cl)c2)cc1	i	.	15%	i
O=C(CNC(=O)c1ccccc1Cl)NCCc1cccs1	i	-6%	-1%	i
C/C(=N\NC(=S)NCc1ccccc1)c1ccccc1F	11µM*	-8%	-11%	i
CC(/C=N/n1c(-c2ccco2)n[nH]c1=S)=C\c1ccccc1	i	10%	18µM*	i
COc1ccc(NC(=O)C(c2ccc(C)cc2)N(C)C(=O)Cc2cccs2)cc1 (stereo not drawn)	?	12%	13µM*	i
CC(=O)N1CCc2c(sc3c2c(=O)n(CCc2ccccc2)c(=O)n3Cc2ccc(Cl)cc2)C1	i	.	32µM*	?
CCc1nc2ccc(C(=O)Nc3cccc(OCC(=O)N(C)C)c3)cn2c1N(C)Cc1ccc(OC)cc1	i	-3%	1%	i
CCCOc1ccc(-c2nc3ccccc3c(=O)o2)cc1	i	2%	10%	i
O=C(CC1C(=O)OCCN1Cc1ccccc1)Nc1ccc(F)cc1 (stereo not drawn)	i	.	13µM*	i
O=C(Cn1c(=O)c2cccn2c2cccnc21)NCCCN1CCN(c2ccccc2)CC1	.	.	.	i
CC(=O)NCCCc1ccc(C(=O)COC(=O)CNC(=O)c2ccc3ccccc3c2)cc1	.	8%	.	.
S=C(NCc1ccc2c(c1)OCO2)NCc1ccc2c(c1)OCO2	i	7%	-13%	i
SMILES	Abeta rescue	aSyn yeast inh	TDP-43 yeast inh	FUS suppressor
CN(C)S(=O)(=O)c1cccc(NC(=O)c2cc3ccccc3o2)c1	i	.	8.9µM*	i
C=CCN1C(=O)/C(=C/c2ccc(-c3ccc(F)cc3)o2)SC1=S	i	1%	-7%	i
Cc1nc2c(C(=O)NCCc3ccc(Cl)cc3)cnn2c(C)c1Cc1ccc(F)cc1	i	.	20µM*	32µM*
O=C1ON=C(c2ccccc2)/C1=C/c1ccc(O)c(O)c1	i	5µM*	?	i
COc1ccc(NC(=O)c2cc(-c3cc(F)ccc3OC(C)C)n[nH]2)c(OC)c1	i	1%	20µM*	i
CC1(C)CC(CCNC(=O)CCl)(c2ccccc2)CCO1 (stereo not drawn)	i	-4%	6%	i
O=C(COC(=O)Cc1ccc(Cl)cc1)NC1CCCC1	i	3%	11%	i
C/C=C\C=C\C(=O)Nc1cccc(C2=NOC3(C2)C[C@@H](C(N)=O)N(C(=O)C(c2ccccc2)c2ccccc2)C3)c1 (stereo partly drawn)	i	4%	8%	32µM*
COc1ccccc1Cc1c(-c2ccco2)nc2c3ccccc3ccn12	i	1%	22µM*	i
O=C(NNC(=S)Nc1ccc(Cl)c(Cl)c1)c1ccccn1	i	10µM*	16%	i
N#Cc1ccccc1OCC(=O)Nc1ccc2c(c1)OCCCO2	i	17%	13µM*	i
CCOC(=O)[C@]12CCCC=C1N(Cc1ccc(Cl)cc1Cl)C(=O)[C@H](CC(=O)NCC13CC4CC(CC(C4)C1)C3)C2	i	-5%	9%	?
COc1cc(NC(=O)c2cc(-c3cc(F)ccc3OC(C)C)n[nH]2)cc(OC)c1OC	i	6%	0%	i
CN(CCc1ccccc1)C(=O)c1cccc(NC(=O)Cc2cccc(NC(=O)C3CCCN(C(=O)c4ccccc4)C3)c2)c1 (stereo not drawn)	i	1%	0%	i
COc1ccc(-c2sc(Nc3ccc(F)c(F)c3F)nc2CCC(=O)NN)cc1	i	-2%	2%	i
CCn1ncc(Br)c1C(=O)Nc1ccccc1C(=O)OC	i	-7%	14µM*	i
CCC(C)[C@@H](NC(=O)OC(C)(C)C)c1nnc(S(=O)(=O)Cc2cccc(C)c2)o1 (stereo partly drawn)	i	7%	7.9µM*	i
Cc1cc(=O)oc2cc(O)ccc12	i	-8%	12%	i
CCc1ccc(NS(=O)(=O)c2ccc3[nH]cc(C(=O)NC4CCCC4)c(=O)c3c2)cc1	i	.	11%	28µM*
Cc1cccc(C)c1Cn1c(C)c(C(=O)NCc2ccc([N+](=O)[O-])cc2)sc1=O	i	9%	11µM*	?
CCOc1ccccc1NC(=O)Cn1c(=O)n(-c2ccc(C)c(C)c2)c(=O)c2c(C)c(C(=O)N(C)C)sc21	i	.	0%	i
CCOC(=O)NC(=O)CSc1nc(-c2ccc(C)c(C)c2)cn1-c1ccccc1	i	0%	35µM*	i
Nc1ccc(NC(=O)c2cccc(C(=O)Nc3ccc(N)cc3Cl)c2)c(Cl)c1	i	-1%	-16%	11µM*!
Cc1oc2c(c1C(=O)NCc1cccnc1)C(=O)c1ccccc1C2=O	i	11%	35µM*	i
Cc1cc(NC(=O)CSc2nnc(-c3ccccc3F)n2N)no1	i	2%	23%	i
SMILES	Abeta rescue	aSyn yeast inh	TDP-43 yeast inh	FUS suppressor
O=C(CCCc1nc(-c2ccc(Cl)cc2)no1)Nc1cccnc1	i	?	16µM*	i
COc1ccc(CSc2ncnc3sccc23)cc1F	i	2%	13µM*	i
CN1CCN(c2ccc(NC(=O)CSc3nnnn3-c3ccccc3Cl)cc2)CC1	i	1%	-9%	i
O=C(/C=C/c1ccccc1)N1CCC(c2ccccc2)C1 (stereo not drawn)	i	10%	11µM*	.
NCC(c1ccccc1)c1c[nH]c2ccccc12 (stereo not drawn)	i	0%	-8%[1.82 µM]	i
CN1CCN(c2ccc(CNC(=O)C3(C)Cc4c(-c5ccccc5)ccnc4O3)cc2)CC1 (stereo not drawn)	i	1%	2%	i
Cn1nc(C(C)(C)C)cc1NC(=O)C1(C)CCN1C(=O)C1(c2ccccc2)CCCC1 (stereo not drawn)	i	14%	35µM*	i
COc1ccc(-c2csc3ncnc(N4CCN(c5ccc(OC)cc5)CC4)c23)cc1	i	10%	11µM*	i
Cc1ccc(-n2nc(C)c3c(C)cc(=O)n(CC(=O)NCc4ccc(OC(C)C)cc4)c32)cc1	i	.	-17%	i
CC(C)CNC(=O)CSc1ccc(S(=O)(=O)N(C)C2CCCCC2)cn1	i	11%	8%	i
Fc1ccccc1NC(=S)Nc1ccc(Br)cc1	i	-41%	13µM*	i

Source: PubChem (National Center for Advancing Translational Sciences (NCATS))
